Data on 40 molecules can be found in PubChem BioAssay (EPA / NIEHS).

“And” between values parts separate entries of the source, which are not always exact repeats. Equal entries are not always repeated. The source made the active and inactive calls. How the source made its calls: active means hit-call score of the fitted dose curve at least 0.9, where 1 is the maximum; inactive means score below 0.9.

Read-out in this test: Vascular endothelial growth factor receptor 2 (Homo sapiens) (UniProt P35968)
Put plainly: BSK_4H_VEGFRII: BioMAP Diversity Plus: 4H Assay for Vascular endothelial growth factor receptor 2 (VEGFR2) Biomarker Activity (AID 2283031). Conditions: primary human endothelial cells (HUVEC); actives raise or lower the signal. As to the method: BSK_4H is a cell-based, multiplexed-readout assay that uses umbilical vein endothelium, a human vascular primary cell, with measurements taken at 24 hours after chemical dosing in a 96-well plate.BSK_4H_VEGFRII is an assay component measured in the BSK_4H assay. It measures VEGFRII antibody related to regulation of gene expression using ELISA technology.Data from the assay component BSK_4H_VEGFRII was analyzed into 1 assay endpoint. This assay endpoint, BSK_4H_VEGFRII, was analyzed with bidirectional fitting relative to DMSO as the negative control and baseline of activity. Using a type of binding reporter, gain or loss-of-signal activity can be used to understand changes in the signaling as they relate to the gene KDR. Furthermore, this assay endpoint can be referred to as a primary readout, because this assay has produced multiple assay endpoints where this one serves a signaling function. To generalize the intended target to other relatable targets, this assay endpoint is annotated to the kinase intended target family, where the subfamily is receptor tyrosine kinase.
The levels of cell surface (or secreted, indicated by the prefix "s") biomarker endpoints were measured by ELISA. Overt cytotoxicity to cells in confluent adherent cultures (all systems other than the BT system) was assessed by measuring total protein levels using sulforhodamine B (SRB) staining in parallel cultures at the time of biomarker measurements, indicated as SRB endpoints. For proliferation assays for adherent cell types, individual cell types are cultured at sub-confluence and relative cell numbers quantified by SRB staining at time points optimized for each system (48 h: 3C and CASM3C systems; 72 h: BT and HDF3CGF systems; 96 h: SAg system). SRB was performed by staining cells with 0.1% SRB after fixation with 10% TCA and reading wells at 560 nm.Viability and proliferation of PBMC (T cells) was quantified by Alamar Blue reduction for the SAg and BT systems. For PBMC viability (referred to as PBMC Cytotoxicity within the assay endpoint names), cells were plated (75,000/well in a 96-well plate) and then chemical samples added for 1 h before addition of activators, SEB and TSST-1 (20 ng/mL final concentration each). Cells were incubated for 90 h. Then, Alamar Blue (20 uL/well) (Invitrogen, Cat DAL1100) was added for 6 h, and the plates were read with a fluorescence microplate reader at 546/580 nm (excitation/emission). For PBMC proliferation, cells were plated and activated as above but incubated for only 16 h prior to addition of Alamar Blue. Plates were read after 6 h.
For the molecule `CCCCOC(=O)[C@@H](C)Oc1ccc(Oc2ccc(C(F)(F)F)cn2)cc1`, the outcome was inactive. In the case of `CC(C)(C)[C@@H](O)[C@@H](Cc1ccc(Cl)cc1)n1cncn1`, the outcome was inactive.

Regarding `COC(=O)c1cccc(C)c1S(=O)(=O)NC(=O)Nc1nc(OCC(F)(F)F)nc(N(C)C)n1`, the outcome was inactive.

`COC(=O)c1c(Cl)nn(C)c1S(=O)(=O)NC(=O)Nc1nc(OC)cc(OC)n1`: the outcome was inactive. Consider `CCCOC(=O)c1ccc(C(=O)OCCC)nc1`, for which the outcome was inactive. On the same count and under the same terms, the result for `c1ccc(Nc2ccccc2)cc1` reads “inactive”; that for `CCN(Cc1c(F)cccc1Cl)c1c([N+](=O)[O-])cc(C(F)(F)F)cc1[N+](=O)[O-]`, “inactive”; that for `CCCCOC(=O)C(C)Oc1ccc(Oc2ccc(C(F)(F)F)cn2)cc1` (stereo not given), “inactive”. The same measure, in the same setting: then `O=C(O)c1ccccc1`, with “inactive”; and `CCOC(=O)C(C)Oc1ccc(Oc2nc3ccc(Cl)cc3o2)cc1` (stereo not given), with “inactive”. In the case of `COC(=O)CSc1cc(N=c2sc(=O)n3n2CCCC3)c(F)cc1Cl`, the outcome was inactive. The same measure, in the same setting: the result for `CCC(O)=C1C(=O)CC(C(=O)O)CC1=O` (stereo not given) reads “inactive”.

For `COc1nc(C)nc(NC(=O)NS(=O)(=O)c2ccccc2OCCCl)n1`, the outcome was inactive. Still for that read-out and setting: the result for `CCCCCOC(=O)COc1cc(N2C(=O)C3=C(CCCC3)C2=O)c(F)cc1Cl` reads “inactive”. As for `CCSC(=O)N(CC(C)C)CC(C)C`, the result was inactive.

As for `CCOC(=O)NCCOc1ccc(Oc2ccccc2)cc1`, the result was inactive. Turning to `O=C(c1ccc(O)cc1O)c1ccc(O)cc1O`, the outcome was inactive. On the same count and under the same terms, then `C[C@]12CC[C@@H]3c4ccc(O)cc4C[C@@H](CCCCCCCCCS(=O)CCCC(F)(F)C(F)(F)F)[C@H]3[C@@H]1CC[C@@H]2O` (stereo not given in full), with “inactive”; and `O=C(O)C1(C(=O)Nc2ccc(Cl)cc2Cl)CC1`, with “inactive”. On the same count and under the same terms, then `CC(C)(c1ccc(O)cc1)c1ccc(O)cc1`, with “inactive”; and `COC(=O)c1ccccc1C(=O)O`, with “inactive”. In the case of `CCCCC(CC)COC(=O)c1ccccc1C(=O)O` (stereo not given), the outcome was inactive. For the molecule `CCCN(CCC)c1c([N+](=O)[O-])cc(C(F)(F)F)c(N)c1[N+](=O)[O-]`, the AC50 (in general, the concentration at which the activity in the assay is half-maximal) was 32.3 µM (active).

Take `N#CSCSc1nc2ccccc2s1`: the AC50 is 5.06 µM (active) and 5.42 µM (active).

In the case of `CCOC(=O)COc1cc(-n2ncc(C(F)(F)F)c(C)c2=O)c(F)cc1Cl`, the outcome was inactive.

In the case of `O=C(c1ccccc1)C1CCCCC1`, the result was inactive. With `CC(C)CCCCCCc1ccc(O)cc1`, the AC50 was 5.29 µM (active). Consider `c1ccc2[nH]c(-c3cscn3)nc2c1`, for which the result was inactive. The same measure, in the same setting: then `N[C@@H](Cc1cc(I)c(Oc2ccc(O)c(I)c2)c(I)c1)C(=O)O`, with “inactive”; and `COC(=O)c1ccccc1S(=O)(=O)NC(=O)Nc1nc(OC(F)F)cc(OC(F)F)n1`, with “inactive”. Same read-out and setting: the result for `CCCCOCCOCCOCc1cc2c(cc1CCC)OCO2` reads “inactive”; that for `C[C@]12C[C@H](O)[C@H]3[C@@H](CCC4=CC(=O)CC[C@@]43C)[C@@H]1CC[C@@H]2C(=O)CO`, “inactive”.

For the molecule `CCCN(CCC)C(=O)SCC`, the outcome was inactive. Regarding `CCC(C)OC(=O)N1CCCCC1CCO` (stereo not given), the result was inactive. On the same count and under the same terms, then `CCCOC(=O)NCCCN(C)C`, with “inactive”.

For the molecule `S=C([S-])NCCNC(=S)[S-].[Mn+2]`, the outcome was inactive. Take `CSC(=O)c1cccc2nnsc12`: the result was inactive.

For `C=CCOC(Cn1ccnc1)c1ccc(Cl)cc1Cl` (stereo not given), the outcome was inactive. On the same count and under the same terms, then `CN(C)C(=O)Nc1ccc(Cl)c(Cl)c1`, with “inactive”; and `C#C[C@]1(O)CC[C@H]2[C@@H]3CCC4=CC(=O)CC[C@@H]4[C@H]3CC[C@@]21CC`, with “inactive”.
